# Article PMC7862700, “An all-to-all approach to the identification of sequence-specific readers for epigenetic DNA modifications on cytosine”
# Experiments:
# Assay in all cases: DAPPL (digital affinity profiling via proximity ligation, sequencing); 10 mM Tris-HCl pH 7.5, 50 mM NaCl, 1 mM DTT, 4% glycerol, room temperature, 30 min; GST-TFs on glutathione beads, 16-mer random dsDNA library, 0.1% formaldehyde crosslink after washing; high values mean tight binding
# Details in all cases: protein: recombinant; tags: N-terminal GST; dsDNA, one strand shown
# ELK1 = molecular target: T1, ELK1 (Homo sapiens, UniProt P19419 1-428)
# T1 sequence: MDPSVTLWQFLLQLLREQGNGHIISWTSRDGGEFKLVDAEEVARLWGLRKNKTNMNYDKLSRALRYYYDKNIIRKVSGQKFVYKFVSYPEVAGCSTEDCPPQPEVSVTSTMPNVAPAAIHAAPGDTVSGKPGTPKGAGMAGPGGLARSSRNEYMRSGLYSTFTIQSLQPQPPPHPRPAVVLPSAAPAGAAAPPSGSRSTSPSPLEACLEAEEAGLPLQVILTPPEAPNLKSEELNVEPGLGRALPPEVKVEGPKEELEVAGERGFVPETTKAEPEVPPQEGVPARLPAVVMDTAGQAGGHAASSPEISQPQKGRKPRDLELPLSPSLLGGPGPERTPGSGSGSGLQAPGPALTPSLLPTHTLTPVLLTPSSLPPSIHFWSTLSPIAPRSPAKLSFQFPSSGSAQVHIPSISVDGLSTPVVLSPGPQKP
# Method in brief: (§1)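 Binding signal is each hexamer's read frequency for a factor divided by its frequency in the tag-only sample. The factors were GST-fused human transcription factors from yeast, captured on glutathione beads, DNA-barcoded and pooled with that sample. Pools were incubated with 200 nmole of a random double-stranded 16-mer DNA library in Tris/NaCl/DTT/glycerol buffer at room temperature for 30 min, then washed, crosslinked with 0.1% formaldehyde, proximity-ligated with BsaI/T4 ligase (1 h, 37 °C), PCR-amplified and sequenced on an Illumina NextSeq500.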
# GABPA = molecular target: T2, GABPA (Homo sapiens, UniProt Q06546 1-454)
# T2 sequence: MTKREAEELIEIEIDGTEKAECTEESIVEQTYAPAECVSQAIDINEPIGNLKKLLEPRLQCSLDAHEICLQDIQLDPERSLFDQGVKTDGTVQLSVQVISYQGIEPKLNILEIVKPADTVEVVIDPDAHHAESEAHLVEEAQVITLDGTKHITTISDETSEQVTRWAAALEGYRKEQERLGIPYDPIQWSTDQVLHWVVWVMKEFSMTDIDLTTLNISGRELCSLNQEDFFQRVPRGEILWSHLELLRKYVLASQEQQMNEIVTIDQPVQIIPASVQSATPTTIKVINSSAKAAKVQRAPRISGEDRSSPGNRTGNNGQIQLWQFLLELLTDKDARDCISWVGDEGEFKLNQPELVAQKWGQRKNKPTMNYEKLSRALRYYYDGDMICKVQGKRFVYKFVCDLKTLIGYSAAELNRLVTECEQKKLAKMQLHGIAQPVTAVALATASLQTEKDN
# Method in brief: as §1
# ERG = molecular target: T3, ERG (Homo sapiens, UniProt P11308 1-479)
# T3 sequence: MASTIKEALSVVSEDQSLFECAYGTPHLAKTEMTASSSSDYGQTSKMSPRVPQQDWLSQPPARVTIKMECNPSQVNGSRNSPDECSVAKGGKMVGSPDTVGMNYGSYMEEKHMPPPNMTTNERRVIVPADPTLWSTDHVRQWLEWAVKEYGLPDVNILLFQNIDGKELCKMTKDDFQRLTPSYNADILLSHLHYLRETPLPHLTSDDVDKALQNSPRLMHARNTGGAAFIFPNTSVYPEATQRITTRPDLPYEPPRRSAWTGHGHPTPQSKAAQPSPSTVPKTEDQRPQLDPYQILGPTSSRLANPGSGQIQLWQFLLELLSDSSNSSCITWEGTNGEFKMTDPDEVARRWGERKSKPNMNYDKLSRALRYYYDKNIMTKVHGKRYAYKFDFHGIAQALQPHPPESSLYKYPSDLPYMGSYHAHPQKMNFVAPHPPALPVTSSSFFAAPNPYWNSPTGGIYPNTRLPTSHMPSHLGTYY
# Method in brief: as §1
# FEV = molecular target: T4, FEV (Homo sapiens, UniProt Q99581 1-238)
# T4 sequence: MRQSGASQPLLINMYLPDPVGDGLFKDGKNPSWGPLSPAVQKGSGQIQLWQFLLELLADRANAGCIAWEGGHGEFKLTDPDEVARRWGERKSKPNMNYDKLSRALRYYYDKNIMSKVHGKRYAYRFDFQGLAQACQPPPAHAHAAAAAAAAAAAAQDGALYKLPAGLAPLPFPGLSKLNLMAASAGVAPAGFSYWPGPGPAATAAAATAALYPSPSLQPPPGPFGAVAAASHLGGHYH
# Method in brief: as §1
# ETV5 = ETV5 (Homo sapiens, UniProt P41161 1-510)
# Method in brief: as §1
# ELF4 = ELF4 (Homo sapiens, UniProt Q99607 1-663)
# Method in brief: as §1
# ELF3 = molecular target: T5, ELF3 (Homo sapiens, UniProt P78545 1-371)
# T5 sequence: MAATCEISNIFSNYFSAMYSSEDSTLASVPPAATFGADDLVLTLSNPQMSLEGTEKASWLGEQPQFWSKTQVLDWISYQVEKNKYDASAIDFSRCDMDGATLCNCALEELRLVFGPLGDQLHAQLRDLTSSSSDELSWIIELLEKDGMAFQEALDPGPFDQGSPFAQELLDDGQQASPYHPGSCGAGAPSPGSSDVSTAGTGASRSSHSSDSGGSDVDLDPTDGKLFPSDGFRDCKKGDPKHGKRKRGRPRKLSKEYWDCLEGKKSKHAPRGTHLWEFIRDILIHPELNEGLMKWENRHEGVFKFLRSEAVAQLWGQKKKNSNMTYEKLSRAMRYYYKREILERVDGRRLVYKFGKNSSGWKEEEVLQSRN
# Method in brief: as §1
# ETV1 = ETV1 (Homo sapiens, UniProt P50549 1-477)
# Method in brief: as §1
# ETV3L = molecular target: T6, ETV3L (Homo sapiens, UniProt Q6ZN32 1-361)
# T6 sequence: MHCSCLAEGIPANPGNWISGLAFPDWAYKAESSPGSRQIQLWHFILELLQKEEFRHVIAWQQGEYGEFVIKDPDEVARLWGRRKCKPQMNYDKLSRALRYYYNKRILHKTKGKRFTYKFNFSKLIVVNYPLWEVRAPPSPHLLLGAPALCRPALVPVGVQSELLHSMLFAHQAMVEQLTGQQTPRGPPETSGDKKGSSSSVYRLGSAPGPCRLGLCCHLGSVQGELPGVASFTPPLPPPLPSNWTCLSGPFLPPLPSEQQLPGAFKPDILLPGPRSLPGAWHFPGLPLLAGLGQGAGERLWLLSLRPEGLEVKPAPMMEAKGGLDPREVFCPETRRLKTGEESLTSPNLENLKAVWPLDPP
# Method in brief: as §1
# ETS2 = molecular target: T7, ETS2 (Homo sapiens, UniProt P15036 1-469)
# T7 sequence: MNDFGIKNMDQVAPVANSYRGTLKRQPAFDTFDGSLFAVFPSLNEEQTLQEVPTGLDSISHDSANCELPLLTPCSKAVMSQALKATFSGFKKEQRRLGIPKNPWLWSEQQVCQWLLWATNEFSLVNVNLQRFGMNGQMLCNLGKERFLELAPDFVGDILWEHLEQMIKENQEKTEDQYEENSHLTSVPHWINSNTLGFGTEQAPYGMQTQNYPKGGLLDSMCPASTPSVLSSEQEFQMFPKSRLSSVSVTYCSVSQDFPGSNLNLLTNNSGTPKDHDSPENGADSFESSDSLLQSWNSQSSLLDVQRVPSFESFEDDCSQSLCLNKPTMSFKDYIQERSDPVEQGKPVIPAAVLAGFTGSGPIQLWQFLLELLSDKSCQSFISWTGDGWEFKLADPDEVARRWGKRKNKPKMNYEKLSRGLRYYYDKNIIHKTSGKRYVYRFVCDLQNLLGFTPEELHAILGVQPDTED
# Method in brief: as §1
# SPDEF = molecular target: T8, SPDEF (Homo sapiens, UniProt O95238 1-335)
# T8 sequence: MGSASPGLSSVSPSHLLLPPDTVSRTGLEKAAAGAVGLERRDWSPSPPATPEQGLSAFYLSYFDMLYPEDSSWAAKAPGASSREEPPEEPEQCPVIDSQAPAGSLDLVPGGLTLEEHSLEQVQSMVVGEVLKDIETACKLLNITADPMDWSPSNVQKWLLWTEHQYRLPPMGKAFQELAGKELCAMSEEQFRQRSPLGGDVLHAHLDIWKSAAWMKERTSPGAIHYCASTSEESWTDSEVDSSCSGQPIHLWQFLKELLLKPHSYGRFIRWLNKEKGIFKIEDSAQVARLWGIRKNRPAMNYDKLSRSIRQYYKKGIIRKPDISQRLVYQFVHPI
# Method in brief: as §1
# ETV7 = molecular target: T9, ETV7 (Homo sapiens, UniProt Q9Y603 1-341)
# T9 sequence: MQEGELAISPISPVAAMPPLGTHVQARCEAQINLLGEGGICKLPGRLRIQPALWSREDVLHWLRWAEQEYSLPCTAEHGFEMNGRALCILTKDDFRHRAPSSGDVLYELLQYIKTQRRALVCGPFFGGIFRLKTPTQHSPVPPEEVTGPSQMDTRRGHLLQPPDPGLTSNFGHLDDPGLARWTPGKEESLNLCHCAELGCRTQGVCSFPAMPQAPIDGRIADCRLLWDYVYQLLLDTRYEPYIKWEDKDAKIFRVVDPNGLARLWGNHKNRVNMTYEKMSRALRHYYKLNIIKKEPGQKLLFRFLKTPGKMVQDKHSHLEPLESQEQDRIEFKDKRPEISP
# Method in brief: as §1
# ETV1, sequence (P50549 whole entry): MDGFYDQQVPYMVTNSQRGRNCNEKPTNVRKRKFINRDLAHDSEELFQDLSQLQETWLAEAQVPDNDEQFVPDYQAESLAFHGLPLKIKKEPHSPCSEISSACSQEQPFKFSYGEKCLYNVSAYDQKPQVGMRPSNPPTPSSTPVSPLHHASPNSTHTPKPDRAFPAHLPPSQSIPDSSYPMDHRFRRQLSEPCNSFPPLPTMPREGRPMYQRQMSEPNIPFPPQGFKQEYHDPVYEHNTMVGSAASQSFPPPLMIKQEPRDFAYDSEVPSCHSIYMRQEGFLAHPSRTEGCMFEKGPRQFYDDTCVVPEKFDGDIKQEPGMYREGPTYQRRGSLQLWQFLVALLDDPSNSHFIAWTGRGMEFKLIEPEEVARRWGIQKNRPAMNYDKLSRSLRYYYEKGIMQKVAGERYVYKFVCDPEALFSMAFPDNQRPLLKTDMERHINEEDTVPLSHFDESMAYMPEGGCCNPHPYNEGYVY
# ETV5, sequence (P41161 whole entry): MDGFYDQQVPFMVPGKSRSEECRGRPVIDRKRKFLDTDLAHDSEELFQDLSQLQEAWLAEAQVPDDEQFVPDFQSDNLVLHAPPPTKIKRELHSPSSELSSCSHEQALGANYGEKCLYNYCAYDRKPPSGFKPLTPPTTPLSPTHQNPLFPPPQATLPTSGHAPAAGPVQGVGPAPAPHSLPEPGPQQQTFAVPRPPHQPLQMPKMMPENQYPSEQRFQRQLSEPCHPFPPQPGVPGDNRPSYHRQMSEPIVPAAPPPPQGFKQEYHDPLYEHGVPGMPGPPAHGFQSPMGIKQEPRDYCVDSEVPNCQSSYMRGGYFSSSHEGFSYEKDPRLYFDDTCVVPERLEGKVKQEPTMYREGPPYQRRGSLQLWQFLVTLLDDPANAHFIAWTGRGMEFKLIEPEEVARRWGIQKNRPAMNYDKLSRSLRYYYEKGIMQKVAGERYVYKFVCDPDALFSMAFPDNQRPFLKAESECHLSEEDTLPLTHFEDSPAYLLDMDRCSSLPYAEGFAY
# ELF4, sequence (Q99607 whole entry): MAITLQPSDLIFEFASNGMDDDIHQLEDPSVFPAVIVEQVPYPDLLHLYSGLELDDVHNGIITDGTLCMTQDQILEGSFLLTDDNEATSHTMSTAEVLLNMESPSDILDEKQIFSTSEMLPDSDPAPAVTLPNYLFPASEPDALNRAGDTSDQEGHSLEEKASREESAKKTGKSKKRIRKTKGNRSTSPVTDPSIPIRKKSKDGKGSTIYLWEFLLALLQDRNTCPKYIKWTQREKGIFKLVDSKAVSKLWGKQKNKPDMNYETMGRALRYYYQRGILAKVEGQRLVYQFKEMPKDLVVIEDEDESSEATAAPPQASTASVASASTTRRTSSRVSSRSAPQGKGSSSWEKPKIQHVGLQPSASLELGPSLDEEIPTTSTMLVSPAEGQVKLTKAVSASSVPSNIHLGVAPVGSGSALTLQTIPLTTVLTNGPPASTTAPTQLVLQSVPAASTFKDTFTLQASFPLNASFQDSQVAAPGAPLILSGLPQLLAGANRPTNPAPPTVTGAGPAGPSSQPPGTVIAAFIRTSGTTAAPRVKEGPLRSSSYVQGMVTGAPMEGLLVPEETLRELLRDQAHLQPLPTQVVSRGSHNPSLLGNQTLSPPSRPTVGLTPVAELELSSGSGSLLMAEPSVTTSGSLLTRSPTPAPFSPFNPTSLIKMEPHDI
sequence,measurement,setting,value
CAGCAT,binding signal,ELK1,"1 fold enrichment (6-mer frequency, TF over GST control)"
same,binding signal,GABPA,"1.03 fold enrichment (6-mer frequency, TF over GST control)"
same,binding signal,ERG,"1.03 fold enrichment (6-mer frequency, TF over GST control)"
same,binding signal,FEV,"1.04 fold enrichment (6-mer frequency, TF over GST control)"
same,binding signal,ETV5,"1.04 fold enrichment (6-mer frequency, TF over GST control)"
same,binding signal,ELF4,"1.05 fold enrichment (6-mer frequency, TF over GST control)"
same,binding signal,ELF3,"1.07 fold enrichment (6-mer frequency, TF over GST control)"
same,binding signal,ETV1,"1.06 fold enrichment (6-mer frequency, TF over GST control)"
same,binding signal,ETV3L,"1.03 fold enrichment (6-mer frequency, TF over GST control)"
same,binding signal,ETS2,"1.03 fold enrichment (6-mer frequency, TF over GST control)"
same,binding signal,SPDEF,"1.05 fold enrichment (6-mer frequency, TF over GST control)"
same,binding signal,ETV7,"1.01 fold enrichment (6-mer frequency, TF over GST control)"
